# TDP1 cell noCPT: qHTS for Inhibitors of human tyrosyl-DNA phosphodiesterase 1 (TDP1): qHTS in cells in absence of CPT; DT40 Tdp1-/- hTDP1 cells, no CPT, ATP luminescence, 48 h; Potency, µM (series often up to 46.2 µM), for inactives: top-dose activity change, negative = growth inhibition, actives largely listed as inhibitors; 420,000 compounds, 15% hits; AID 686978, 2013; further: potency means the concentration at half of the fitted maximal effect; on the % scale 0 is the no-effect control and ±100 the full control effect; nearly all actives have a fitted effect of over 55% in size
#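 Compound effects on proliferation are scored in DT40 Tdp1-/-;hTDP1 cells in the absence of CPT. ATP levels (CellTiter-Glo luminescence) are recorded after a ≥48 hr, 37 °C incubation.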
# BCR signal inh: blocks chronic active B-cell receptor signaling. ABC-DLBCL IkBa-CBG/CBR reporter, luminescence ratio, 4 h. Potency, µM (top dose mostly 46.1 µM), inactives show at the highest dose activity change, negative = inhibition, usual class: inhibitors. 340,000 compounds, 0.05% hits; active means well fitted inhibition curve with a large enough effect in the signal ratio, with a control signal flat, not every such curve was filed as active; inconclusive means small, poorly fitted or top-dose-only effect, or effect the other way, or a change in a side signal; the % refers to the signal ratio;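 further: potency means the concentration at half of the fitted maximal effect; plate controls were basal doxycycline-induced cells for no effect and cells given 10 µM MG132 for full effect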
#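 Cell line TMD8 (human ABC DLBCL), stably expressing tet-inducible CBG68-IkBa fusion and CBR; IMDM/0.5% FBS; cpd up to 46 uM; dox induction, 4 h, 37C/5% CO2; dual luminescence; green/red ratio; MG132 control.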
# IL1B secr inh: blocks inflammasome-driven IL-1 beta release; AID 743279; 360,000 compounds, 4.7% hits; activity change, % at 57.5 µM; THP-1 LPS/ATP IL-1B secretion, AlphaLISA, 16 h; active compounds read low; in the data active means activity change below about -50%; inconclusive means mostly about -30% to -49%; further: on the % scale 0 is the no-effect control and ±100 the full control effect
#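 THP-1 cells pretreated 1 hr with compounds (up to 57.5 uM final), then stimulated with LPS (250 ng/mL final) plus ATP (1.25 mM final); secreted IL-1B measured by AlphaLISA after 16 hr, decreased signal indicating inhibition.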
# TDP1 cell CPT: DT40-hTDP1 cell growth loss with CPT. chicken DT40 Tdp1-/-;hTDP1 cells + 20 nM CPT, ATP luminescence, 48 h. Potency, µM (series often up to 46.2 µM), for inactives: at the top dose activity change, negative = growth inhibition, most hits filed as inhibitors. AID 686979. 420,000 compounds, 12% hits; further: potency means the concentration at half of the fitted maximal effect; on the % scale 0 is the no-effect control and ±100 the full control effect; nearly all actives have a fitted effect of over 55% in size
#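 Cell growth measured by CellTiter-Glo luminescence after a minimum 48 h, 37 C compound exposure with 20 nM CPT in Tdp1-knockout DT40 cells stably expressing hTDP1, seeded 400/well; qHTS titration format.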
# SW480 rereplic: induces DNA re-replication in SW480 colon adenocarcinoma cells | SW480 DNA re-replication, Hoechst DNA content imaging, 48 h | Potency, µM (titrated, usually from 46.1 µM), for inactives: at the top dose re-replication activation, usual class: activators | 340,000 compounds, 1.8% hits; further: potency means the concentration at half of the fitted maximal effect; % of control where 0% means no effect; nearly all actives have a fitted effect of over 55% in size
#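 250 cells/well; 23 nL cpd via pin tool; 48 hr, 37 C, 5% CO2; Hoechst 40 min; imager read of total nuclear intensity, ex 405/em 500-530 nm.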
# MCF10A rerep: induces DNA re-replication in MCF 10a normal breast cells. MCF 10A DNA re-replication, Hoechst nuclear intensity, 48 h. Potency, µM (highest dose often 46.1 µM), without a hit: top-dose activity, positive = re-replication, actives largely listed as activators. 350,000 compounds, 2.9% hits; further: potency means the concentration at half of the fitted maximal effect; % of control where 0% means no effect; nearly all actives have a fitted effect of over 50% in size
# An asterisk follows results filed as active; u = inconclusive; x = no result given; [ ] = another dose, or the depositor's remark. In the library only some 19% were active in any assay of this set; here they are far more common. Unless noted, the call rests on the fitted dose curve; in most records, active means well fitted curve in the direction sought with a large enough effect; inconclusive means small, poorly fitted or top-dose-only effect, or another doubt; inactive means no such curve, though single readings can be large; an effect the other way counts as inactive or inconclusive.
SMILES,TDP1 cell noCPT,BCR signal inh,IL1B secr inh,TDP1 cell CPT,SW480 rereplic,MCF10A rerep
COCCNc1nc(-c2cc3ccccc3o2)cs1,-4%,u,-53*,-7%,3%,-1%
CCOC(=O)Cc1csc(NC(=S)NC(=O)c2ccc(F)cc2)n1,-24%,-12%,-12,-1%,2%,3%
COc1ccc(S(=O)(=O)N2CCOC23CCN(S(C)(=O)=O)CC3)cc1,-21%,8%,20,3%,5.2µM*,14%
CCOCCCn1c(SCC(=O)Nc2cc(C)ccc2C)nc2c(oc3ccccc32)c1=O,-14%,x,x,-13%,x,x
O=C(O)CCCC(=O)Nc1ccn(-c2ccccc2)n1,u,u,47,18µM*,-1%[9.22 µM],-30%
CCNC(=O)c1c(NC(=O)Cc2coc3cc(C)ccc23)sc2c1CCCC2,18µM*,x,x,12µM*,x,x
COCCCN(C(=O)c1ccco1)c1nc(-c2ccc(OC)cc2)cs1,21µM*,-8%,-16,16µM*,18%,u
O=C(Cn1c(=O)n(CCc2ccccc2)c(=O)c2cccnc21)Nc1ccc(F)cc1,u,x,x,-26%,x,x
Cc1ccc(-c2ccc(=O)n(Cc3cccc(Br)c3)n2)cc1,-18%,-13%,-78*,-1%,u,u
CCN(CC)CCCN=Cc1c(O)n(-c2ccccc2C)c(=O)c2ccccc12,-22%,1%,0,u,-3%,6%
COc1cccc(CNc2nc3cc(-c4ccc(OC)c(OC)c4)sc3c(=O)n2C)c1,-16%,x,14,-7%,x,x
C[C@]12c3[nH]c4ccc(Cl)cc4c3CCN1C(=O)[C@@H](CC(=O)NCc1cccc(C(F)(F)F)c1)C[C@@H]2C(=O)N1CCCCC1,21µM*,0%,u,u,u,u
Cc1ccc(/C=N/NC(=O)NC2CCCCC2)o1,u,u,-15,-7%,-6%,-2%
CSc1ccc(CN(C)C(=O)CNC(=O)CNS(=O)(=O)c2ccc(C)c(C)c2)cc1,u,-3%,14,u,-22%,4%
COc1cc2c(cc1OC)C(C)N(C(=O)c1cc3c(C)cc(C)cc3[nH]1)CC2 (stereo not given),16µM*,u,-81*,16µM*,u,u
COc1ccc(-c2nc(C#N)c(N3CCC(C)CC3)o2)cc1,13µM*,u,-52*,u,23%,17%
Cc1ccc(CNC(=O)CSc2nc3ccccc3c(=O)n2CCCO)cc1,-24%,-6%,-3,-19%,-4%,-8%
COc1cc2c(cc1OC)C(C)N(C(=O)CCc1c[nH]c3ccccc13)CC2 (stereo not given),u,0%,21,u,u,u
O=C(N/N=C/c1ccc(OC(=O)c2ccccc2)cc1)c1cccc(O)c1,16µM*,u,-8,u,20%,21%
COc1ccc(C2=Nn3c(nnc3-c3ccccc3F)SC2)cc1OC1CCOC1 (stereo not given),x,-1%,x,x,10µM*,u
Cc1nc(N2CCN(Cc3ccc4c(c3)OCO4)CC2)c2oc3ccccc3c2n1,9.2µM*,x,u,7.3µM*,u,12µM*
COc1cccc(C(=O)/C=C/Nc2ccc(S(=O)(=O)Nc3cccc(C(C)=O)c3)cc2)c1,16µM*,0%,-28,18µM*,21µM*,10µM*
COc1ccc(N=C(c2ccccc2)c2c(C)[nH]n(-c3ccccc3)c2=O)c(OC)c1,18µM*,u,u,u,-4%,14%
COc1ncccc1-c1ccc2nncn2c1,0%,x,0,19%,x,x
CCC(Oc1ccc(C)c(C)c1)C(=O)N1CCCN(C)CC1 (stereo not given),-1%,6%,0,0%,-9%,1%
SMILES,TDP1 cell noCPT,BCR signal inh,IL1B secr inh,TDP1 cell CPT,SW480 rereplic,MCF10A rerep
COCCCn1c(=O)c2sccc2n(Cc2cc(C(=O)OC)ccc2OC)c1=O,-2%,u,-15,0%,-26%,u
Cc1ccc(NC(=O)C2CCCN(c3nc4ccccc4s3)C2)c(C)c1 (stereo not given),-27%,x,x,-27%,x,x
COc1ccc(OCCn2cc(/C=N/NC(=O)c3ccncc3)c3ccccc32)cc1,-8%,-16%,0,-2%,2%,21%
CC(C)CC(=O)Nc1ccc2c(c1)nc(CCN1CCOCC1)n2C,9%,5%,11,2%,-17%,-5%
COc1cccc(-c2cc3nc(NCCCN(C)C)n(C)c(=O)c3s2)c1,u,x,-63*,u,x,x
CCCCC[C@H]1CN(CCCC)C(=O)[C@@H]1CC(=O)NCc1ccccc1,u,4%,27,-28%,-2%,9%
O=C(Nc1ccc(F)cc1)C(c1cc2ccccc2o1)N1CCN(CC(=O)N2CCCC2)CC1 (stereo not given),-21%,x,12,u,x,x
CCNc1ncc2ncc(=O)n(C)c2n1,-29%,x,x,u,x,x
CCc1ccc(S(=O)(=O)Nc2cc3c(cc2N2CCOCC2)n(C)c(=O)c(=O)n3C)cc1,u,-4%,-13,u,-18%,-3%
CCOC(=O)c1cccc(C2=CC(=O)CC(C)(C)C2)c1,-20%,1%,-3,u,-5%,-6%
COc1cc(C(=O)NNC(=O)c2cccn2C)cc(OC)c1OC,15%,-11%,1,1%,-5%,1%
C=CCc1c(C)nc(SC)nc1Nc1ccc(C)cc1,21µM*,11%,-8,9.2µM*,u,u
COc1ccc(-c2nc(C#N)c(NC(C)C)o2)cc1,-10%,u,-50*,-19%,10%,9%
O=C(CCn1c(=O)c2ccccc2n(CC(=O)Nc2ccc(F)cc2)c1=O)NCCc1ccccc1,-18%,x,x,-8%,x,x
COc1cccc(OC)c1C(=O)Nc1ccc(S(=O)(=O)Nc2nccc(C)n2)cc1,17%,x,x,1%,x,x
Cc1cc(OC(=O)c2ccc(S(=O)(=O)N(C)C)cc2)c([N+](=O)[O-])c(=O)[nH]1,16%,u,0,5%,-7%,2%
Cc1ccc(C(C)C)c(OCc2ccc(C(=O)N/N=C/c3ccc(O)c(O)c3)cc2)c1,2.1µM*,-1%,-100*,2.3µM*,u,u

# Screening results as filed in PubChem.
